These results are taken from publication PMC7862700, “An all-to-all approach to the identification of sequence-specific readers for epigenetic DNA modifications on cytosine”.

Holding throughout (assay): DAPPL (digital affinity profiling via proximity ligation, sequencing); 10 mM Tris-HCl pH 7.5, 50 mM NaCl, 1 mM DTT, 4% glycerol, room temperature, 30 min; GST-TFs on glutathione beads, 16-mer random dsDNA library, 0.1% formaldehyde crosslink after washing; high values mean tight binding
One test deals with T1, FEV (Homo sapiens, UniProt Q99581 1-238).
T1 sequence: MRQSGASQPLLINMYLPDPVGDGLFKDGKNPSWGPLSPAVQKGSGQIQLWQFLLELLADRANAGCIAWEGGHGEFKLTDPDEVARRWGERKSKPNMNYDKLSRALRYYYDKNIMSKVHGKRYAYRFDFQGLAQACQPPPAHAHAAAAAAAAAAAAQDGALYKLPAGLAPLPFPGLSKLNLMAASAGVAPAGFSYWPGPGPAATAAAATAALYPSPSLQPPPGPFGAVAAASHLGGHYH
Particulars: protein: recombinant; tags: N-terminal GST; dsDNA, one strand shown. In a few lines: (§1)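 Pools were built from human transcription factors expressed in yeast as GST fusions, captured on glutathione beads and DNA-barcoded, along with a tag-only sample. Incubation with 200 nmole of a 16-mer random double-stranded DNA library lasted 30 min at room temperature in Tris/NaCl/DTT/glycerol buffer, and was followed by washing, 0.1% formaldehyde crosslinking, proximity ligation, PCR amplification and Illumina NextSeq500 sequencing. Binding signal is the quotient of each hexamer's read frequency for a factor and its frequency for the tag-only sample.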

Another test has as its target ETV5 (Homo sapiens, UniProt P41161 1-510). Particulars: protein: recombinant; tags: N-terminal GST; dsDNA, one strand shown. A digest of the protocol: as §1
The next test deals with HSF1 (Homo sapiens, UniProt Q00613 1-529). Particulars: protein: recombinant; tags: N-terminal GST; chain copies: 3; dsDNA, one strand shown. A digest of the protocol:
as §1

Another test addresses T2, SPIC (Homo sapiens, UniProt Q8N5J4 1-248).
T2 sequence: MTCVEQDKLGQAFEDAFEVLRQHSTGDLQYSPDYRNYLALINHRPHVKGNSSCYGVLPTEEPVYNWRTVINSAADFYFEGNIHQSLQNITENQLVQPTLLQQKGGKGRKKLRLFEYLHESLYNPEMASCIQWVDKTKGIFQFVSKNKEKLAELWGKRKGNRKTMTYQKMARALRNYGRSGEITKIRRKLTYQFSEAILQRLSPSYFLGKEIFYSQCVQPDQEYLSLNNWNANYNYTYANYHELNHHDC
Particulars: protein: recombinant; tags: N-terminal GST; dsDNA, one strand shown. A digest of the protocol: as §1

The next test deals with ELF4 (Homo sapiens, UniProt Q99607 1-663). The note with it: protein: recombinant; tags: N-terminal GST; dsDNA, one strand shown. A digest of the protocol:
as §1

In the next test the target is T3, ELK4 (Homo sapiens, UniProt P28324-2 1-405).
T3 sequence: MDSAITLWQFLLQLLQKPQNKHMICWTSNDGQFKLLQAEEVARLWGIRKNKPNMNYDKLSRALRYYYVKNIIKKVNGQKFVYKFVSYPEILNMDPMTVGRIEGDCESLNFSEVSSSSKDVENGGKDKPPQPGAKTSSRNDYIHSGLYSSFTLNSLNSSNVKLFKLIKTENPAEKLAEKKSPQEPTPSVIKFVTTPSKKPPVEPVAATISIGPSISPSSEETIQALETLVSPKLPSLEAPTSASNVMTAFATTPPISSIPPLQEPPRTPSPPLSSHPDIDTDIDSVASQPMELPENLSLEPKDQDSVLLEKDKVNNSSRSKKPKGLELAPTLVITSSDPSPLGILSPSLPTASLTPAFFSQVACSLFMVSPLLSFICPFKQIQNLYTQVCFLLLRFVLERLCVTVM
The note with it: protein: recombinant; tags: N-terminal GST; dsDNA, one strand shown. A digest of the protocol:
as §1

A further test concerns the target T4, ETV2 (Homo sapiens, UniProt O00321 1-342).
T4 sequence: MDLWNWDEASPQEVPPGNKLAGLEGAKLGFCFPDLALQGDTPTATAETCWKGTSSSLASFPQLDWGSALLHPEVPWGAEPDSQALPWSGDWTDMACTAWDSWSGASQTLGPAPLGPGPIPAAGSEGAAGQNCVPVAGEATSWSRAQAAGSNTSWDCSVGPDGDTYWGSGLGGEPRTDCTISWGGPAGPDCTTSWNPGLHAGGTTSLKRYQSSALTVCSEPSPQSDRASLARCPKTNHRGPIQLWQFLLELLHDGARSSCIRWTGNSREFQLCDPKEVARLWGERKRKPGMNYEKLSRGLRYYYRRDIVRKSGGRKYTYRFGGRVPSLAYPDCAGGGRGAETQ
Particulars: protein: recombinant; tags: N-terminal GST; dsDNA, one strand shown. A digest of the protocol:
as §1

A further test deals with T5, ELF3 (Homo sapiens, UniProt P78545 1-371).
T5 sequence: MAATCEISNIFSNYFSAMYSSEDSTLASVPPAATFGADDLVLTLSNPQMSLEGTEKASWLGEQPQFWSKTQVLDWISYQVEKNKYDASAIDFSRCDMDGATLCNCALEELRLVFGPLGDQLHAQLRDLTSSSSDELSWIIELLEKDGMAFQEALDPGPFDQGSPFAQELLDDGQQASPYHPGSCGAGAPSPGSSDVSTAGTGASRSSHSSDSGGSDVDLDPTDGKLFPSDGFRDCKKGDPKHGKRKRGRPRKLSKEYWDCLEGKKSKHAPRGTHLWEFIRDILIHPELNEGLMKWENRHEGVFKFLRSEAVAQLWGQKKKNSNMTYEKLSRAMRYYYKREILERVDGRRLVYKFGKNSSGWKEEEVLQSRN
The note with it: protein: recombinant; tags: N-terminal GST; dsDNA, one strand shown. A digest of the protocol: as §1

For a further test, the target named is CRX (Homo sapiens, UniProt O43186 1-299). The note with it: protein: recombinant; tags: N-terminal GST; dsDNA, one strand shown. In a few lines: as §1
Chain of CRX (O43186 whole entry): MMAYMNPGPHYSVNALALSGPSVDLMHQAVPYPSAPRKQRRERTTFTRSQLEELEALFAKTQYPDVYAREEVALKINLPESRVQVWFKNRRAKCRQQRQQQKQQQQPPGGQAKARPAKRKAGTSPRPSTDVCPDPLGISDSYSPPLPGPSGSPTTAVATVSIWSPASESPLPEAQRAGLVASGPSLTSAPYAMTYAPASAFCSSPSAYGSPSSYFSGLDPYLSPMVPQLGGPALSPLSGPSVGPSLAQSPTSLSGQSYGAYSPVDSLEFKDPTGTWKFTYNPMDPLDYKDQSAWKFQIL
A further test addresses ETV1 (Homo sapiens, UniProt P50549 1-477). The note with it: protein: recombinant; tags: N-terminal GST; dsDNA, one strand shown. A digest of the protocol: as §1
The target of the next test is T6, ERF (Homo sapiens, UniProt P50548 1-548).
T6 sequence: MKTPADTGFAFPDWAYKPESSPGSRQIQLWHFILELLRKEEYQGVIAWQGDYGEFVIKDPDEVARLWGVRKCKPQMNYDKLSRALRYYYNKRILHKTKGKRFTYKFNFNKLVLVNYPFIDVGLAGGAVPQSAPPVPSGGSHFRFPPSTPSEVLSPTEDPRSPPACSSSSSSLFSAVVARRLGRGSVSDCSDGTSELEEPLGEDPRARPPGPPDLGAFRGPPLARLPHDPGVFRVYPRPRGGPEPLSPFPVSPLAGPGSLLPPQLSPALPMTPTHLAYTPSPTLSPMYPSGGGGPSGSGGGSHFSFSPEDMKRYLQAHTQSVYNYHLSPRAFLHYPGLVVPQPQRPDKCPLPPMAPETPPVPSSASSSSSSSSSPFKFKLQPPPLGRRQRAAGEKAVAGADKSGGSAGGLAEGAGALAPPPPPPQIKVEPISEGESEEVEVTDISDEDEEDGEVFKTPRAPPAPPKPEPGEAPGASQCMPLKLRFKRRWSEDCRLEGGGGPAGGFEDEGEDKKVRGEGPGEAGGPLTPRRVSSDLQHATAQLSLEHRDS
Particulars: protein: recombinant; tags: N-terminal GST; dsDNA, one strand shown. In a few lines:
as §1

In another test the target is T7, ETV3L (Homo sapiens, UniProt Q6ZN32 1-361).
T7 sequence: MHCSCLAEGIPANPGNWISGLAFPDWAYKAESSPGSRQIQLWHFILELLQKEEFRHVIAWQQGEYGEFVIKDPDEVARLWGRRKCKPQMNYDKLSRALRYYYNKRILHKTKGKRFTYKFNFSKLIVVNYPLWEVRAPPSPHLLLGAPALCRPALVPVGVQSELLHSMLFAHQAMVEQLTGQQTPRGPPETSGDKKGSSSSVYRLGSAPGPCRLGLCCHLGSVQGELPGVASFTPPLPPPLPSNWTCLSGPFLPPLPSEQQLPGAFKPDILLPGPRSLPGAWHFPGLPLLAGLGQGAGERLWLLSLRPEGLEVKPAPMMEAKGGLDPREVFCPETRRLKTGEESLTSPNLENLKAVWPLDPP
Particulars: protein: recombinant; tags: N-terminal GST; dsDNA, one strand shown. A digest of the protocol: as §1

Another test addresses T8, ETS2 (Homo sapiens, UniProt P15036 1-469).
T8 sequence: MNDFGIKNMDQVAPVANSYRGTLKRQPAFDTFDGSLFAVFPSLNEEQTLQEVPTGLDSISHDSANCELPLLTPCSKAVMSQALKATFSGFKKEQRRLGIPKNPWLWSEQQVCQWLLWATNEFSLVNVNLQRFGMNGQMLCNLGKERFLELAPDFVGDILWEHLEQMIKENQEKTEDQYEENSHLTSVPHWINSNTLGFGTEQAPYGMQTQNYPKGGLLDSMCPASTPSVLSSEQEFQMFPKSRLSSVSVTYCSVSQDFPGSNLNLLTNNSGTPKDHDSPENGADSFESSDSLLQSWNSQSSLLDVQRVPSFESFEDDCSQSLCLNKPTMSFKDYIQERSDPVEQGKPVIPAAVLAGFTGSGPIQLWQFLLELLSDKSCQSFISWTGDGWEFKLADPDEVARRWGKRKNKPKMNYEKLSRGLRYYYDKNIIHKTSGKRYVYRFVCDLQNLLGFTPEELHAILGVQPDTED
Particulars: protein: recombinant; tags: N-terminal GST; dsDNA, one strand shown. A digest of the protocol:
as §1

For another test, the target named is T9, SPDEF (Homo sapiens, UniProt O95238 1-335).
T9 sequence: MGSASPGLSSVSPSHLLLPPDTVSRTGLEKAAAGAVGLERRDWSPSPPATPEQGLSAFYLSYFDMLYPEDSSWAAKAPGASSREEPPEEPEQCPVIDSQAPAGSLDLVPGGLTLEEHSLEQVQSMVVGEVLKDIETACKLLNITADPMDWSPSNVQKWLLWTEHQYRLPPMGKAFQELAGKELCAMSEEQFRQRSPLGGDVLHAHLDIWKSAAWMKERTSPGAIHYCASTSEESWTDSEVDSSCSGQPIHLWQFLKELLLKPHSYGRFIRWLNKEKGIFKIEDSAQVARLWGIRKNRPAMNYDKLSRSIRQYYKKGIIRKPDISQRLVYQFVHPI
The note with it: protein: recombinant; tags: N-terminal GST; dsDNA, one strand shown. A digest of the protocol:
as §1

For the next test, the target named is T10, ETV7 (Homo sapiens, UniProt Q9Y603 1-341).
T10 sequence: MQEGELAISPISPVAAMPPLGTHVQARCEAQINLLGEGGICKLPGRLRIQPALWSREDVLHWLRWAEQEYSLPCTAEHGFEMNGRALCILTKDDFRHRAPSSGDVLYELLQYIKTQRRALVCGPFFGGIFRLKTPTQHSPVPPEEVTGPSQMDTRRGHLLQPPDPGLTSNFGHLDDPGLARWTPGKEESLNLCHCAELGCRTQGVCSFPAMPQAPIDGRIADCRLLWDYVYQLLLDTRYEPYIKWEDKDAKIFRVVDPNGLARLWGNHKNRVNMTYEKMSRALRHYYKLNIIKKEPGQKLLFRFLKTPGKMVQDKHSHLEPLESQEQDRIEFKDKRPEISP
Particulars: protein: recombinant; tags: N-terminal GST; dsDNA, one strand shown. A digest of the protocol: as §1

The target of another test is T11, ELF5 (Homo sapiens, UniProt Q9UKW6-2 1-255).
T11 sequence: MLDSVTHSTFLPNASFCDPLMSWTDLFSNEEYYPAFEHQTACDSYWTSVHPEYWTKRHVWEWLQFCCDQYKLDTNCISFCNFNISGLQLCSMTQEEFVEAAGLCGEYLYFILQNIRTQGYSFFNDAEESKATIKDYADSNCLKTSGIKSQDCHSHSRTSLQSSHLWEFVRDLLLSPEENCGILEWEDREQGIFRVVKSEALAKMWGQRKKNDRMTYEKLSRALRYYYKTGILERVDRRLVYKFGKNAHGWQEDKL
The note with it: protein: recombinant; tags: N-terminal GST; dsDNA, one strand shown. In a few lines:
as §1

A further test has as its target T12, ETV3 (Homo sapiens, UniProt P41162-2 1-143).
T12 sequence: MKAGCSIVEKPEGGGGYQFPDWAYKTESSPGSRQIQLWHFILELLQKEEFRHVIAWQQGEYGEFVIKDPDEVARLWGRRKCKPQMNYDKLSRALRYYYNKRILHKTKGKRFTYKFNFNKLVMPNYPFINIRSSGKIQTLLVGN
The note with it: protein: recombinant; tags: N-terminal GST; dsDNA, one strand shown. A digest of the protocol: as §1

A further test deals with ETV6 (Homo sapiens, UniProt P41212 1-452). Particulars: protein: recombinant; tags: N-terminal GST; dsDNA, one strand shown. A digest of the protocol:
as §1

Chain of ELF4 (Q99607 whole entry): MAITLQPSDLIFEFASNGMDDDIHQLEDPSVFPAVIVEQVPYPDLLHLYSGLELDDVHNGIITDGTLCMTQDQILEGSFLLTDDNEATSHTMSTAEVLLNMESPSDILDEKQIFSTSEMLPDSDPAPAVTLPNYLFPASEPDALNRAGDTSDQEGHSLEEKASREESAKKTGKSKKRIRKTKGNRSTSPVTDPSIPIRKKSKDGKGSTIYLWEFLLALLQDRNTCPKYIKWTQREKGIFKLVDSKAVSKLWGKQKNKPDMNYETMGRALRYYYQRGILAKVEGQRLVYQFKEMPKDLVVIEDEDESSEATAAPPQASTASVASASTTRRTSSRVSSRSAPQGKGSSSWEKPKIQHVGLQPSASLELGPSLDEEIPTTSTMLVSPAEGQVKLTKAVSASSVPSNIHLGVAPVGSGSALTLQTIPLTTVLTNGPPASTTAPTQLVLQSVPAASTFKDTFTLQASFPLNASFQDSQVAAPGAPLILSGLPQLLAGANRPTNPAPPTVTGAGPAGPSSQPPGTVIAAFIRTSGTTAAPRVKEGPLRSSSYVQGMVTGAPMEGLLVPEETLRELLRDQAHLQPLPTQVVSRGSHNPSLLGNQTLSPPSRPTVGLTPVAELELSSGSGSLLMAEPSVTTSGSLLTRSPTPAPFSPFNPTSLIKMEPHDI
Chain of ETV5 (P41161 whole entry): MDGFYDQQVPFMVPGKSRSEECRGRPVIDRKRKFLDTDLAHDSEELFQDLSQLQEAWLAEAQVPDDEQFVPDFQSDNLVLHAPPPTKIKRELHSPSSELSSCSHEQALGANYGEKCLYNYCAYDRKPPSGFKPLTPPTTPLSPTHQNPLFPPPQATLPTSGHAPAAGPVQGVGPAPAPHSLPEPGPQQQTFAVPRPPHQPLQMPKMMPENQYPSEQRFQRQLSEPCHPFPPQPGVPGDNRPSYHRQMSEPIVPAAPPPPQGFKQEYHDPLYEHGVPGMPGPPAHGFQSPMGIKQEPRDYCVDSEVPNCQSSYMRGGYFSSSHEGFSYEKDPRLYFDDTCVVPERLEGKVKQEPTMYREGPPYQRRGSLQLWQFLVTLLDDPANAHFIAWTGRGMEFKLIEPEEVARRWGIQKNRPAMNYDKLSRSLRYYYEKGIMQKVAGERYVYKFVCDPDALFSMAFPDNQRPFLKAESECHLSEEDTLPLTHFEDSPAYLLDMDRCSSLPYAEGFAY
Chain of ETV6 (P41212 whole entry): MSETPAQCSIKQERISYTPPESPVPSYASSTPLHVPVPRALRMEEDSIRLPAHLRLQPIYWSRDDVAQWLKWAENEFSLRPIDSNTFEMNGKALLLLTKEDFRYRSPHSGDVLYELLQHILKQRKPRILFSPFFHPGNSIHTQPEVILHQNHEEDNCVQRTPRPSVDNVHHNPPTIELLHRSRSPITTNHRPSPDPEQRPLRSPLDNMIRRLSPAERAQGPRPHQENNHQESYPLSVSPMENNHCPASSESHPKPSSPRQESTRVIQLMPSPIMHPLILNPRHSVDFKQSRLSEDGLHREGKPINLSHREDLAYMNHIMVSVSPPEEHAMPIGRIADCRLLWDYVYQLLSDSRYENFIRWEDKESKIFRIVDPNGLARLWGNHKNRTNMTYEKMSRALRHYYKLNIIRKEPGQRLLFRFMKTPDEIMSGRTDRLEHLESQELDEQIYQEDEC
Chain of ETV1 (P50549 whole entry): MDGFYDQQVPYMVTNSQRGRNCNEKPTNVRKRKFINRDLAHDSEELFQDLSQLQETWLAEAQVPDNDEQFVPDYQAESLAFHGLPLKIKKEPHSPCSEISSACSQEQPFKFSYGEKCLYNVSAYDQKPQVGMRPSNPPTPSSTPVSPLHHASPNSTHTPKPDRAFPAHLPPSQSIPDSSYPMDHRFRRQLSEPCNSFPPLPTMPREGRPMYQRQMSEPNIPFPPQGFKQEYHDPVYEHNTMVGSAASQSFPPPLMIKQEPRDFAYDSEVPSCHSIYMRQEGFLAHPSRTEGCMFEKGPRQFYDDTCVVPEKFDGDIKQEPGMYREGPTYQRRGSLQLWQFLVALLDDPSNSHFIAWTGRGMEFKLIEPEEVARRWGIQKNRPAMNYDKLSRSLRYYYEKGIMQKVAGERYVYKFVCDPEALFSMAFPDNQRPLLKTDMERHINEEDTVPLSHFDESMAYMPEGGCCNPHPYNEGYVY
Chain of HSF1 (Q00613 whole entry): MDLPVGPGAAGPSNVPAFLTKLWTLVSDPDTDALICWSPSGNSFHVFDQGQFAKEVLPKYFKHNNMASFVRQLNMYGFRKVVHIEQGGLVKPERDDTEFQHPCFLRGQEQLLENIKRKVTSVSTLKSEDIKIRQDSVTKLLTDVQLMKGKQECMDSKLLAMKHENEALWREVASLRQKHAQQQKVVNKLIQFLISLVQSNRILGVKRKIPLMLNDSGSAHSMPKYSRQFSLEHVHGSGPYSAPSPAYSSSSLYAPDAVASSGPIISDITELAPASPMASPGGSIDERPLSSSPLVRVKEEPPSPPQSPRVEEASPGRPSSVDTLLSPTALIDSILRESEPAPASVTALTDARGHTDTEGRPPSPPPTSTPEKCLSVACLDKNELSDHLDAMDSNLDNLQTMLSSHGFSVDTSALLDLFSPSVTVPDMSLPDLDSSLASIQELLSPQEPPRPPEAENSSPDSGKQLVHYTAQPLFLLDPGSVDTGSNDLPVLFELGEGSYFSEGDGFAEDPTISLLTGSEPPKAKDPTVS

In the case of TTATAC, the binding signal with FEV was 1.35 fold enrichment (6-mer frequency, TF over GST control); with ETV5, 1.29 fold enrichment (6-mer frequency, TF over GST control); with HSF1, 1.79 fold enrichment (6-mer frequency, TF over GST control); in the test with SPIC, 1.42 fold enrichment (6-mer frequency, TF over GST control); with ELF4, 1.49 fold enrichment (6-mer frequency, TF over GST control); in the test with ELK4, 1.38 fold enrichment (6-mer frequency, TF over GST control). For the same sequence, the binding signal is 1.38 fold enrichment (6-mer frequency, TF over GST control) in the test with ETV2; 1.43 fold enrichment (6-mer frequency, TF over GST control) with ELF3; 2.54 fold enrichment (6-mer frequency, TF over GST control) in the test with CRX; 1.5 fold enrichment (6-mer frequency, TF over GST control) with ETV1; 1.55 fold enrichment (6-mer frequency, TF over GST control) with ERF; 1.39 fold enrichment (6-mer frequency, TF over GST control) with ETV3L. Further, the binding signal in the test with ETS2 is 1.42 fold enrichment (6-mer frequency, TF over GST control); with SPDEF, 1.38 fold enrichment (6-mer frequency, TF over GST control); with ETV7, 1.53 fold enrichment (6-mer frequency, TF over GST control); with ELF5, 1.39 fold enrichment (6-mer frequency, TF over GST control); in the test with ETV3, 1.37 fold enrichment (6-mer frequency, TF over GST control); with ETV6, 1.42 fold enrichment (6-mer frequency, TF over GST control).
